This is an account of results in PubChem BioAssay AID652231 (Johns Hopkins Ion Channel Center, 2013).

The whole screen tested about 2,300 compounds, of which about 55 (2%) were called active.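 How the source made its calls: active means duplicate-averaged calcium signal over 20% of the ionomycin maximum, relative to buffer baseline; inactive means the rest.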 The list comes from a sample in which actives are over-represented; it also holds similar structures and randomly drawn compounds.

The nature of this experiment: compound-evoked intracellular calcium rise – cell-based, counter-screen for TMEM16A inhibitor project, confirmation (AID 652231).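 On calcium response (% of ionomycin): each well's signal is peak minus trough fluorescence divided by its pre-addition baseline; 0% = buffer wells and 100% = ionomycin wells.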 The settings on record: TMEM16A/YFP HEK293, Fluo4 calcium mobilization, at 10 µM; hits give high values.
On to `CCC(=O)Nc1ccc2nc(C)n(Cc3ccccc3Cl)c(=O)c2c1`, for which the calcium response (% of ionomycin) entry was “inactive”.
As for `CC(C)CNC(=S)NNC(=O)c1nn(C)cc1Cl`, the calcium response (% of ionomycin) result is “inactive”.
Consider `O=C(CN1CCN(C(=S)NC2CCCC2)CC1)Nc1ccc(Oc2ccccc2)cc1`, for which the calcium response (% of ionomycin) entry is “inactive”.
Consider `CCOC(=O)C1=C(CN2CCc3ccccc32)NC(=O)NC1c1cccc([N+](=O)[O-])c1` (stereo not drawn), for which the calcium response (% of ionomycin) entry is “inactive”.
Then `Cn1c(=O)n(C)c2cc(S(=O)(=O)N3CCCc4ccccc43)ccc21`, with “inactive”; and `O=C(COc1ccccc1)NCc1ccc2c(c1)OCO2`, with “inactive”.
Under `CCCC(=O)Nc1ccccc1N1CCN(C(=O)c2ccccc2)CC1` stands “inactive”; under `N#CC1=C(SCc2ccccc2)NC(=O)C(C#N)C12CCCC2` (stereo not drawn), “inactive”; under `O=C(NCCc1ccc2c(c1)OCCO2)c1cc2ccccc2o1`, “inactive”.
Then `Cc1ccc(F)cc1NC(=O)Cc1nn(C)c(=O)c2ccccc12`, with “inactive”; and `O=C(Nc1cccc(S(=O)(=O)Nc2ccc(Cl)cc2)c1)c1ccc2c(c1)OCCO2`, with “inactive”; and `Cc1ccc(N)cc1-n1c(C)ccc1C`, with “inactive”.
For the compound `COc1cccc(CNS(=O)(=O)c2ccc3c(c2)CC(C)N3C(=O)C2CCC2)c1` (stereo not drawn), the calcium response (% of ionomycin) result was “inactive”.
Then `COC(=O)c1ccc(COC(=O)c2c(C)nn(Cc3ccccc3Cl)c2Cl)o1`, with “inactive”; and `Fc1ccc2[nH]c3c(N4CCSCC4)ncnc3c2c1`, with “inactive”.
Under `O=C(CNCCC1=CCCCC1)Nc1ccccc1N1CCCCCC1` stands “inactive”; under `Cc1ccc(-c2noc(CSc3nnnn3-c3ccccc3)n2)cc1`, “inactive”; under `COc1ccc2[nH]cc(/C=C(/C#N)S(=O)(=O)c3ccccc3)c2c1`, “inactive”.
In the case of `CSc1cccc(NC(=S)N(C(C)C)C(C)c2ccccn2)c1` (stereo not drawn), the calcium response (% of ionomycin) entry is “inactive”.
In the case of `CC1CCN(C(=O)c2ccc(CSc3ccc(Cl)cc3)cc2)CC1`, the calcium response (% of ionomycin) result was “inactive”.
In the case of `O=C(Nc1ccccc1)c1ccccc1NC(=O)C(F)(F)F`, the calcium response (% of ionomycin) result is “inactive”.
Take `Cc1ccccc1-n1nnnc1SCCCC(=O)c1ccc(F)cc1`: the calcium response (% of ionomycin) entry is “inactive”.
Under `Cc1ccc(NC(=O)CN(C)CC(=O)Nc2cccc(F)c2)cc1[N+](=O)[O-]` stands “inactive”; under `Cc1ccc(C(=O)O)cc1-c1ccc(/C=C2\SC(=O)N(CC(=O)Nc3ccc4c(c3)OCO4)C2=O)o1`, “inactive”; under `C=CCSc1nsc(NC(=O)Nc2cccc(C(C)=O)c2)n1`, “inactive”.
Turning to `COc1ccc(CCC(=O)c2ccc(OC)cc2)cc1`, the calcium response (% of ionomycin) result was “inactive”.
Then `Cc1noc(C)c1COC(=O)c1cc2ccccc2cc1O`, with “inactive”; and `C=C(C)Cn1c(C)cc(C)c(S(=O)(=O)c2ccccc2C)c1=O`, with “inactive”.
With `Cc1ccc(-n2[nH]c(C)c(/C=N/N3C(=O)c4cccc5cccc(c45)C3=O)c2=O)cc1`, the calcium response (% of ionomycin) is 43.5% (active).
Consider `Cc1ccc(NC(=O)C(C)c2cccc(C(=O)c3ccccc3)c2)cc1` (stereo not drawn), for which the calcium response (% of ionomycin) was 20.5% (active).
Turning to `CN(c1cccc(NC(=O)c2ccc(CN3CCc4ccccc4C3)cc2)c1)S(C)(=O)=O`, the calcium response (% of ionomycin) entry was “inactive”.
Then `COc1ccc(Cl)cc1NC(=O)CCS(=O)(=O)c1cc2c(cc1C)NC(=O)CO2`, with “inactive”; and `O=C(O)c1ccc(NC(=O)C2CCCCC2)cc1`, with “inactive”; and `O=S1(=O)CCN(Cc2ccccc2Cl)CC1`, with “inactive”.
Under `COc1ccc(NC(=O)C2=CC(c3ccc(OC)c(OC)c3)=NS(=O)(=O)N2C)cc1` stands “inactive”; under `CC(=O)c1c(C)[nH]c(C(=O)COC(=O)c2cccc(S(=O)(=O)N(C)c3ccccc3)c2)c1C`, “inactive”; under `COc1ccc(-n2c(C)cc(C(=O)CSc3nnc(-c4cccs4)o3)c2C)cc1`, “inactive”.
Under `Cc1cccc(N=Nc2c(O)[nH]c3ccc(F)cc23)c1` stands “inactive”.
As to `O=C(N/N=C/c1cc(Cl)cc([N+](=O)[O-])c1O)C(O)(c1ccccc1)c1ccccc1`, the calcium response (% of ionomycin) entry is “inactive”.
Under `N#Cc1nc(COc2ccc(-c3ccccc3)cc2)oc1NCc1cccnc1` stands “inactive”.
Under `CCOC(=O)C1CCN(c2ncnc3c2oc2ccc(Br)cc23)CC1` stands “inactive”; under `COc1ccc(C(=O)NC2CCCc3c2cnn3-c2cccc(C)c2C)c(OC)n1` (stereo not drawn), “inactive”; under `CCOC(=O)N1CCN(C(=O)c2ccc3c(c2)N(Cc2ccc(C)cc2)CCS3)CC1`, “inactive”.
For `CSc1nsc(NC(=O)Nc2ccccc2)n1`, the calcium response (% of ionomycin) result is “inactive”.
Then `Cc1nc2ccccc2cc1OCc1ccc(F)cc1`, with “inactive”; and `COc1ccc(OCC(=O)NCCc2ccc(S(N)(=O)=O)cc2)cc1`, with “inactive”.
Under `CCCCn1ccnc1C(=O)c1cccc(S(=O)(=O)N2c3ccccc3CC2C)c1` (stereo not drawn) stands “inactive”; under `COC(=O)c1ccc(NC(=O)c2ccccc2NS(=O)(=O)c2ccccc2)cc1`, “inactive”; under `CN(C)c1cc[n+](Cc2ccccc2)cc1`, “inactive”.
Under `O=C1NC(=O)C2C1C(c1ccc([N+](=O)[O-])cc1)=NN2Cc1ccccc1` (stereo not drawn) stands “inactive”.
Turning to `Cc1ccc(-n2ncc3c(N4CCN(c5ccc(F)cc5)CC4)ncnc32)c(C)c1`, the calcium response (% of ionomycin) entry is “inactive”.
Then `CCc1cc2c(N3CCN(c4nnc(CC)s4)CC3)ncnc2s1`, with “inactive”; and `COc1ccc(CNc2nnnn2C)cc1`, with “inactive”.
Then `CC(C)(C)C(=O)/C(C#N)=C/c1ccc(O)cc1`, with “inactive”.
Then `Cc1ccc(-c2csc(-c3c[nH]c4ccccc34)n2)cc1`, with “inactive”.
Consider `CCCOc1ccc(Cc2c(Cl)nc(SC)nc2NC)cc1`, for which the calcium response (% of ionomycin) entry was “inactive”.
Then `N#Cc1nc(N)nc(N(c2ccccc2)c2ccccc2)n1`, with “inactive”; and `Cc1nc(C)c(-c2csc(NCCc3ccccc3)n2)s1`, with “inactive”; and `O=C1c2ccccc2C(Nc2ccc3c(c2)OCCO3)N1Cc1ccco1` (stereo not drawn), with “inactive”.
For the compound `COc1ccc(S(=O)(=O)NCCCCOc2ccc(Cl)cc2)cc1`, the calcium response (% of ionomycin) entry was “inactive”.
As to `Cc1cc(C)cc(NS(=O)(=O)c2ccc(Oc3ncc(C(F)(F)F)cc3Cl)cc2)c1`, the calcium response (% of ionomycin) result is “inactive”.
As to `Cn1c(CCN2CCCCCC2)nc2cc(NC(=O)Nc3ccccc3)ccc21`, the calcium response (% of ionomycin) result was “inactive”.
Then `CCOC(=O)c1cccc(NC(=O)CCn2nnc3ccccc32)c1`, with “inactive”; and `CSc1nnc2c(n1)OC(c1ccsc1)N(C(C)=O)c1ccccc1-2` (stereo not drawn), with “inactive”.
Take `CCCCNC(=O)CSc1nc2n[nH]c(C)c2c(=N)n1-c1cccc(Cl)c1C`: the calcium response (% of ionomycin) entry is “inactive”.
Take `C=CCn1c(SCC(=O)Nc2nc3ccccc3s2)nnc1-c1ccccc1O`: the calcium response (% of ionomycin) entry is “inactive”.
On to `CCOC(=O)C(Sc1ncc(C#N)c(N)n1)C(C)C` (stereo not drawn), for which the calcium response (% of ionomycin) entry is “inactive”.
As to `Cc1ccc2c(c1)N(S(=O)(=O)c1cc(-c3cc(C)no3)ccc1C)CCO2`, the calcium response (% of ionomycin) entry is “inactive”.
